Compound activity: PubChem BioAssay, Sanford-Burnham Center for Chemical Genomics
Rows were chosen to be rich in hits. Some 4% of all compounds tested hit in one or more screens of this group.
TIM10 inh: inhibits growth of TIM10 yeast strain. AID 463195. S. cerevisiae TIM10 strain growth, BacTiter-Glo luminescence, 24 h. hit rate 1.4% among 330,000. inhibition, % at 10 µM;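 active means inhibition of 40% or more at the single tested concentration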;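 further: wild-type TIM10 isogenic control strain grown at permissive 25 °C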
NALP1 yeast inh: inhibitors of NALP1 inflammasome in yeast. S. cerevisiae NALP1/ASC/caspase-1 growth, X-gal OD620, 72 h. inhibition, % at 10 µM. hit rate 0.61% among 280,000; in the data active means inhibition mostly above about 24%, no sharp cut-off; inactive means mostly below about 32%
tim23-1 inh: inhibits growth of tim23-1 mutant yeast; S. cerevisiae tim23-1 growth, BacTiter-Glo luminescence, 24 h; inhibition, % at 20 µM; hit rate 1.3% among 330,000;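 active means growth inhibition of the mutant yeast at or above 50%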;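 further: temperature-sensitive mutant grown at 25 °C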
tim10-1 inh: inhibits growth of tim10-1 mutant yeast. inhibition, % at 20 µM. S. cerevisiae tim10-1 ts strain growth, BacTiter-Glo, 24 h. AID 463190. hit rate 2.2% among 330,000;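 active means inhibition of at least 40%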;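 further: mutant grown at 25 °C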
NALP3 yeast inh: NALP3 inhibition in yeast. Yeast reconstituted NLRP3/ASC/caspase-1, beta-gal luminescence, 24 h. AID 2825. inhibition, % at 10 µM. hit rate 0.39% among 330,000;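 active means inhibition of 50% or more; inactive means inhibition below 50%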
NALP3 yeast conf: NALP3 inhibition confirmation in yeast. shares compounds with NALP3 yeast inh. hit rate 81% among 1,300. yeast expressing human NALP3, luminescence. inhibition, % at 10 µM; in the data active means inhibition above about 48%
Casp1 ASC ctr: active in yeast caspase-1-ASC counter-screen for NALP3 inhibitors. shares compounds with NALP3 yeast inh. yeast expressing Caspase-1-ASC, luminescence counter screen. inhibition, % at 10 µM. hit rate 66% among 1,000. AID 488784
NALP3 retest: confirmation retest of NALP3 inhibitors in yeast. inhibition, % at 10 µM. yeast expressing human NALP3, luminescence read-out. AID 488794. shares compounds with NALP3 yeast inh. hit rate 53% among 1,000
tim10-1 confirm: confirmation of tim10-1 mutant yeast growth inhibitors; hit rate 56% among 7,400; shares compounds with tim10-1 inh; inhibition, % at 20 µM; S. cerevisiae tim10-1 ts strain growth, BacTiter-Glo, 24 h;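 active means inhibition of yeast growth at or above a set limit in either of two repeat tests at 20 µM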;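 further: tim10-1 mutant grown at permissive 25 °C to find synthetic lethal compounds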
TIM10 conf: confirmation of TIM10 yeast growth inhibitors. shares compounds with TIM10 inh. S. cerevisiae tim10 strain growth, BacTiter-Glo luminescence, 24 h. inhibition, % at 10 µM. hit rate 63% among 4,600. AID 463215;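 active means inhibition of yeast growth at or above a set limit in either of two replicates at 10 µM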; further: this counterscreen used the strain with wild-type TIM10
tim23-1 confirm: tim23-1 yeast growth inhibition, confirmed; shares compounds with tim23-1 inh; S. cerevisiae tim23-1 growth, BacTiter-Glo luminescence, 24 h; inhibition, % at 20 µM; hit rate 83% among 4,400;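 active means inhibition above about 39% in either of two replicate wells at 20 µM, limit read from the data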;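 further: temperature-sensitive tim23-1 mutant grown at 25 °C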
A number is an active result; 0 = inactive; - = no result shown. Unless noted, no stated cut-off is given here; in the data, active means inhibition above about 50%; inactive means the rest.

SMILES | TIM10 inh | NALP1 yeast inh | tim23-1 inh | tim10-1 inh | NALP3 yeast inh | NALP3 yeast conf | Casp1 ASC ctr | NALP3 retest | TIM10 conf | tim23-1 confirm | others
N#C/C(=C\c1ccc(O)cc1)c1nc2ccccc2o1 | 0 | 0 | 54 | 0 | 71 | 77 | 85 | 80 | - | 61
Cc1cc2nc3c(nc2cc1C)C1(C(=O)N(C)C)CCC3(C)C1(C)C (centres undefined) | 0 | 0 | 0 | 0 | 0 | - | - | - | - | -
CCN(CC)c1nc(C(N)=O)cc(-c2ccccc2)n1 | 48 | 0 | 67 | 63 | 53 | 0 | 65 | 0 | 0 | 74 | tim10-1 confirm=61
Brc1ccc(-n2cnc(-c3ccccc3)c2)cc1 | 0 | 0 | 55 | 0 | 52 | 77 | 0 | 51 | - | 51
O=C(Cn1c(NCCCO)nc2ccccc21)c1ccc(F)cc1 | 0 | 0 | 0 | 0 | 0 | - | - | - | - | -
Cc1ccc(S(=O)(=O)NCCC(=O)Nc2ccncc2)cc1C | 0 | - | 0 | 0 | 0 | - | - | - | - | -
CC1CCC(NC(=O)c2cc(S(=O)(=O)N3CCCCC3)ccc2N2CCOCC2)CC1 (centres undefined) | 0 | - | 0 | 0 | 0 | - | - | - | - | -
O=S1(=O)Nc2c(ccc3cccnc23)-c2ccccc21 | 48 | 0 | 70 | 0 | 70 | 86 | 98 | 91 | 57 | 47
COc1ccc(C(=O)NC(=S)NCCc2ccccc2)cc1 | 0 | 0 | 0 | 0 | 0 | - | - | - | - | -
Cc1onc(-c2ccccc2)c1C(=O)N/N=C/c1cc(Br)c(Br)o1 | 0 | 0 | 0 | 0 | 0 | - | - | - | - | -
CCOc1c2ccoc2nc2c(OC)c(OC)ccc12 | 0 | 0 | 61 | 0 | 50 | 68 | 0 | 0 | - | 65
O=C(O)c1ccc(COc2ccccc2C=C2C(=O)c3ccccc3C2=O)cc1 | 0 | 0 | 0 | 0 | 0 | - | - | - | - | - | tim10-1 confirm=0
CN1CCN(C(c2ccc(Br)cc2)c2cc(Cl)c3cccnc3c2O)CC1 (centres undefined) | 0 | 0 | 66 | 0 | 57 | 0 | - | - | - | 77
O=C(O)CC(C(=O)Nc1ccc(Cl)cc1)N1CCCCCC1 (centres undefined) | 0 | 0 | 0 | 0 | 0 | - | - | - | - | -
Cc1ccc2nc(N3C(=O)CNC3=S)sc2c1 | 0 | 0 | 64 | 0 | 81 | 61 | 87 | 83 | - | 66
O=C(Nc1ccc(Br)cc1)c1ccc(N2C(=O)C3CC=C(Cl)CC3C2=O)cc1 (centres undefined) | 0 | 0 | 0 | 0 | 0 | - | - | - | - | -
COc1ccc(N=C(C)C2=C(O)c3ccccc3C2=O)cc1 | 62 | 0 | 58 | 0 | 50 | 0 | 57 | 0 | 0 | 68
CN1CCN(C(=O)c2cc(COc3c(F)cccc3F)on2)CC1c1ccccc1 (centres undefined) | 52 | 0 | 63 | 42 | 84 | 88 | 85 | 84 | 53 | 50 | tim10-1 confirm=0
CCOC(=O)c1ccc2c(c1)nc(SC(C)C(=O)NCC1CCCO1)n2CC (centres undefined) | 0 | - | 0 | 0 | 0 | - | - | - | - | -
Cc1cc(C(=O)Nc2ccc(Br)cn2)sc1C | 0 | - | 64 | 0 | 59 | 61 | 57 | 56 | - | 68
N#Cc1ncccc1CCc1cccc(Cl)c1 | 0 | - | 0 | 0 | 0 | - | - | - | - | -
Cc1cc(NC(=O)CC#N)n(-c2ccccc2)n1 | 0 | 0 | 0 | 0 | 0 | - | - | - | - | -
CCOc1ccc2nc(SCC(=O)N3CCCCCC3)c(C#N)cc2c1 | 0 | 0 | 0 | 0 | 0 | - | - | - | - | -
Cn1nnc(NC(=S)NC(=O)c2cccc3c(Cl)cccc23)n1 | 0 | 0 | 52 | 49 | 54 | 64 | 74 | 0 | - | 39 | tim10-1 confirm=0
O=C(Nc1cccc(Cl)c1)N1CCc2ccccc2C1 | 64 | 0 | 65 | 0 | 66 | 85 | 74 | 75 | 62 | 84
O=C1c2sc3nc4ccccc4n3c2C(=O)N1c1ccccc1Cl | 60 | 0 | 56 | 0 | 52 | 52 | 0 | 0 | 59 | 0
C#C[C@]1(O)CC[C@H]2[C@@H]3CCc4cc(O)ccc4[C@H]3CC[C@@]21C | 0 | 49 | 52 | 50 | 55 | 68 | 51 | 0 | - | 49 | tim10-1 confirm=34
